Laboratory results taken from ChEMBL document CHEMBL3433997, “St. Jude Leishmania screening dataset” (2016).

Columns and labels:
Type in all cases: functional
[1] = target: Solute carrier family 2, facilitated glucose transporter member 1 (Homo sapiens) (UniProt P11166); experiment: ST_JUDE_LEISH: Cytotoxicity at 2uM final concentration against transgenic Leishmania Mexicana promastigotes LmGLUT1 that are glucose transport deficient and complemented with the human glucose transporter GLUT1. Activity is measured by DNA content using SYBR green in vitro
Sequence of Solute carrier family 2, facilitated glucose transporter member 1 (Homo sapiens) (P11166 whole entry): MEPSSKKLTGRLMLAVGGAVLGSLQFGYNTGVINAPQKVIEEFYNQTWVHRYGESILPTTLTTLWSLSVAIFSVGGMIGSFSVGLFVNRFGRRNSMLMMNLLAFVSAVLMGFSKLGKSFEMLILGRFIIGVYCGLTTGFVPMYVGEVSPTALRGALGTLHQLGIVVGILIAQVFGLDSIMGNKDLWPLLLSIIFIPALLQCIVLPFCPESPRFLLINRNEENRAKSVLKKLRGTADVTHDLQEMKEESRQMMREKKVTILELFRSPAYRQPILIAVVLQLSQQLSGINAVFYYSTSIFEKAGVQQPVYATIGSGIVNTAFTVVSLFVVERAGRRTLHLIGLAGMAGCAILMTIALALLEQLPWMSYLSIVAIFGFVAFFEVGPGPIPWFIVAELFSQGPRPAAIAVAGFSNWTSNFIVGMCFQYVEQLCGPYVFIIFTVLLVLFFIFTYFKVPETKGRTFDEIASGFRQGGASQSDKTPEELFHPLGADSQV

[2] = target: Hexose transporter 1 (Plasmodium falciparum) (UniProt O97467); experiment: ST_JUDE_LEISH: Cytotoxicity at 2uM final concentration against transgenic Leishmania Mexicana promastigotes LmPfHT that are glucose transport deficient and complemented with the Plasmodium falciparum hexose transporter. Activity is measured by DNA content using SYBR green in vitro
[3] = target: Glucose transporter (Leishmania mexicana) (UniProt O61059); experiment: ST_JUDE_LEISH: Cytotoxicity at 2uM final concentration against transgenic Leishmania Mexicana promastigotes LmGT2 that are glucose transport deficient and complemented with the L. Mexicana glucose transporter 2. Activity is measured by DNA content using SYBR green in vitro

Compound | inhibition [1] | inhibition [2] | inhibition [3]
Cc1ccc(-c2cc3nc4c(c(NCCCn5ccnc5)n3n2)CCC4)cc1 | 2.77% | 1.6% | 0.92%
CS(=O)(=O)c1ccc(CCNCc2ccc(-c3cccc(-c4nc5ccccc5[nH]4)c3)cc2)cc1 | 1.41% | 0.65% | -0.73%
CCc1cn(C)c2c(N3CCCC3=O)cc(C(=O)N[C@@H](Cc3ccccc3)[C@H](O)CNC3CCCCC3)cc12 | 10.2% | 11% | 11.5%
O=C(NCCc1ccc(O)cc1)n1c2ccccc2c2ccccc21 | 2.7% | 4.05% | 1.38%
O=C(Nc1ccc2c(c1)CCC2)c1ccc(N2CCN(c3ccncc3)CC2)cc1 | 68.7% | 29.6% | 68.3%
Cc1ccc2[nH]c(C)cc(=NN=Cc3cccc(F)c3)c2c1 | 5.05% | 7% | 3.38%
CCOC(=O)c1ccc(NC(=O)N[C@@H](Cc2ccccc2)C(=O)NC2CCN(Cc3ccc(OCCCN(C)C)cc3)C2)cc1 (some centres undefined) | -0.91% | 0.74% | 0.98%
N=C(N)NC(=O)Nc1cc(Cl)c(Cl)c(C(F)(F)F)c1 | 2.87% | 3.46% | 1.58%
O=S(=O)(Nc1ccc(CCN2CCCCC2CCN2CCCC2)cc1)c1cccc2cccnc12 (centres undefined) | 1.48% | 1.12% | 2.15%
CN1CCc2cc(NC(=O)c3cc4ccccc4s3)cc(-c3ccccc3)c2CC1 | 97.2% | 101% | 95.9%
CCOC(=O)c1nc(-c2cccnc2)[nH]c1NC(=S)NCc1ccccc1 | 1.58% | 0.92% | 3.75%
O=C(Nc1ccc(OC2CCN(Cc3ccsc3)C2)c(Cl)c1)c1ccc(F)cc1 (centres undefined) | 0.29% | 0.51% | 0.32%
COc1cc(CNCCCCCCNCc2cc(OC)c(OC)c3ccccc23)c2ccccc2c1OC | 4.44% | 4.27% | 3.2%
CC1CN(c2ccc(NC(=O)c3cccs3)cc2)CCN1Cc1cccc(F)c1 (centres undefined) | -0.49% | -0.85% | 3.41%
c1ccc2[nH]c(-c3ccc(-c4ccc(CN5CCCCC5)cc4)cc3)nc2c1 | 18.2% | 12.9% | 10.6%
Clc1ccc2c(NCCc3ccccn3)ccnc2c1 | 6.58% | 6.15% | 6.87%
Nc1nc(N)c2cc(N(Cc3ccccc3)Cc3ccccc3)ccc2n1 | 16.1% | 17.2% | 10.8%
Cc1cccc2nc(-c3ccc(-c4ccc(CNCc5ccc(CN)cc5)cc4)cc3)[nH]c12 | 7.89% | 5.94% | 2.77%
O=C(/C=C/c1ccc(Cl)c(Cl)c1)NCCCCCN1CCC(NC(=O)Nc2cccc(F)c2)CC1 | 2.32% | 1.97% | 2.29%

Compound | inhibition [1] | inhibition [2] | inhibition [3]
COc1ccc(NC(=O)c2ccc(-c3nc(-c4ccccc4)cs3)cc2)cc1N1CCN(C)CC1 | 9.73% | 8.4% | 9.79%
CN1CCC(Oc2cc(NC(=O)Nc3ccc(-c4ccncc4)c(C(F)(F)F)c3)ccc2Cl)CC1 | 12.6% | 10.6% | 7.11%
CCN1CCC(N(Cc2ccc(-c3ccc(C(F)(F)F)cc3)cc2)C(=O)Cn2c(CCc3cccc(F)c3F)nc(=O)c3ccccc32)CC1 | 1.25% | 2.57% | 3.43%
CCOc1ccccc1C1C(C(=O)C(C)(C)C)N2c3ccc(Br)cc3C=CC2C12C(=O)c1ccccc1C2=O (centres undefined) | 72.3% | 76.5% | 57.1%
CCC(=O)c1cc(C(=O)NCCc2cccc(OC)c2)ccc1OC | 12.4% | 11.3% | 11.3%
O=C(Nc1cccc2ccccc12)N1CCC(NS(=O)(=O)c2cccc(C(F)(F)F)c2)CC1 | 0.57% | 0.62% | 0.91%
CN(C)CCCn1c(C(=O)OC(c2ccccc2)c2ccccc2)cc2cc(OCc3ccccc3)ccc21 | -0.72% | 0.08% | -2.32%
O=C(Cn1c(CCc2cccc(F)c2F)cc(=O)c2cccnc21)N(CCCn1ccnc1)Cc1ccc(-c2ccc(C(F)(F)F)cc2)cc1 | 2.11% | 1.17% | 0.71%
Cc1cccc2nc(-c3ccc(-c4cccc(CN5CCCCC5)c4)s3)[nH]c12 | 5.63% | 5.12% | 1.81%
O=[N+]([O-])c1cccc(S(=O)(=O)N2CCN(CC(O)COc3ccc(-c4ccccc4)cc3)CC2)c1 (centres undefined) | 1.04% | 1.75% | 4.46%
O=C(NC1CCN(Cc2ccsc2)CC1)c1ccc(-c2cccc(C(F)(F)F)c2)s1 | 8.18% | 9.07% | 0.59%
Oc1ccc(CNCC2CCN(CC3CCCCC3)CC2)cc1 | 5.22% | 0.53% | 5.43%
Nc1nc(N)c2c(ccc3c2ccn3Cc2ccccc2)n1 | 92.2% | 94% | 86.1%
COc1cc2ncnc(Nc3ccc(OCc4ccccc4)c(OCc4ccccc4)c3)c2cc1OC | 4.65% | 5.44% | 2.69%
O=C(NCC1CCC(C(=O)NCCc2ccc(Cl)c(Cl)c2)CC1)c1ccc(O)c(-c2ccc(Cl)c(Cl)c2)c1 (centres undefined) | -0.17% | 0.8% | 1.89%
O=C(Nc1cccc(F)c1)NC1CCN(c2ccnc3cc(Cl)ccc23)C1 (centres undefined) | 2.72% | 2.74% | 4.22%
CN=C(NC)c1cccc(NC(=O)C=Cc2ccc(C=CC(=O)Nc3cccc(C(=NC)NC)c3)cc2)c1 | 0.52% | 2.48% | -0.11%
O=C(Nc1nc(-c2ccccn2)cs1)c1ccc(Br)s1 | -1.89% | 4.54% | 0.61%
O=C(CN1CCC(NCc2cnc(-c3ccc(Cl)cc3)[nH]2)CC1)N1CCc2ccccc21 | -1.03% | 0.65% | 0.77%
